Compound activity as filed in PubChem BioAssay.
A selection: hits, their analogues and other compounds. The true share with any hit is near 2.2%.
HepG2 tox – counter-screen for TGF-b inhibitors: cytotoxicity in HepG2 cells. HepG2 CAGA-GFP viability, ATP luminescence, 18 h. Potency, µM (highest dose often 46.1 µM), most hits filed as cytotoxic. AID 588856. 410,000 tested, 0.76% active
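CellTiter-Glo luminescence gave cytotoxicity after 18 hours at 37 degrees C. The cells were HepG2 CAGA-GFP in 1% FBS DMEM, stimulated with 500 pg/mL TGF-beta after compound addition. %Activity was normalised to no-cell wells (complete cell-killing) and DMSO (no toxicity), and curves were fitted and classified.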
TGFb SMAD3 inh – TGF-b pathway inhibition | HepG2 CAGA-GFP TGF-b/SMAD3 reporter, GFP fluorescence, 18 h; TGF-beta stimulated, 500 pg/mL final | Potency, µM (highest dose often 46.1 µM), most hits filed as inhibitors | 410,000 tested, 1.2% active | AID 588855; also: nearly all actives have a fitted effect of over 65% in size
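HEPG2 CAGA-GFP, 1000 cells/well; 2 h settle, 37 C; cpd via pin tool; TGF-b 500 pg/mL final; 18 h, 37 C; GFP imaging ex488/em500-530; %Activity normalised to -TGF-b and +DMSO controls; CRC fit, curve class.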
ATXN viability – cell viability loss in ATXN counter-screen. S2 cells (HEK-293 line with an ATXN2-luciferase reporter) viability, CellTiter-Fluor protease fluorescence, 24 h. Potency, µM (titrated, usually from 56.7 µM), most hits filed as cytotoxic. 400,000 tested, 0.49% active; also: nearly all actives have a fitted effect of over 40% in size
mIDH1 inhibitor – blocks human mutant IDH1 R132H enzyme; 390,000 tested, 0.093% active; IDH1-R132H enzyme, NADPH consumption, diaphorase/resazurin fluorescence; O75874; Potency, µM (top dose mostly 76.6 µM), usual class: inhibitors; also: nearly all actives have a fitted effect of over 65% in size
Target sequence (O75874 whole entry R132H, stated change not applied): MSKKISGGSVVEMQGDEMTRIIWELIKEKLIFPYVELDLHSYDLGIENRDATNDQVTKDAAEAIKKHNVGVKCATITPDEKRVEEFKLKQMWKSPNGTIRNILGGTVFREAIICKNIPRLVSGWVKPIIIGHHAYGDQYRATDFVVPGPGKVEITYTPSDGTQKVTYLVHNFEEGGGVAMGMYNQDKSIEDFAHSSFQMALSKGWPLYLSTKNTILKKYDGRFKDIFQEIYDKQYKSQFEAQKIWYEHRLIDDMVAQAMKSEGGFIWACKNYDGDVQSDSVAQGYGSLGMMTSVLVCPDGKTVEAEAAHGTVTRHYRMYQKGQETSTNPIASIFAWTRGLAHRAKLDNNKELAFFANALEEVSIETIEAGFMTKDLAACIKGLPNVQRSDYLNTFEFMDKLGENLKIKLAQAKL
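IDH1-R132H (0.5 ug/mL) preincubated 30 min with compound, then NADPH (0.016 mM) and alpha-KG (2 mM) added; 80 min at RT, pH 7.5. Remaining NADPH coupled via diaphorase/resazurin to fluorescence (540/590 nm); concentration-response curves normalized to no-enzyme control.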
LDHA block – blocks human lactate dehydrogenase A. P00338. purified LDHA, NADH/diaphorase-resazurin fluorescence; stronger effect = lower value. activity change, % (values are at about 110 or 230 µM). 480,000 tested, 0.15% active. AID 1347041; in the data active = activity change below about -30%; inconclusive = mostly about -25% to -30%
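LDH5 2 nM; NADH 0.06 mM, pyruvate 0.2 mM; 200 mM Tris pH 7.4, EDTA, Tween-20; 5 min RT. Detection: diaphorase 0.133 mg/mL + resazurin 37 µM, fluorescence ex540/em590 at 0 and 20 min; normalized to enzyme-free and DMSO wells.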
ATXN2 expr inh – inhibitors of ATXN2 expression; HEK-293 ATXN2-luciferase reporter, luminescence, 24 h; Potency, µM (titrated, usually from 57 µM), usual class: inhibitors; 360,000 tested, 0.72% active; also: nearly all actives have a fitted effect of over 55% in size
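ATXN2-luciferase reporter cells (luciferase flanked by upstream and downstream ATXN2 gene portions) were treated 24 h at 37 °C with compounds at up to 57 uM. SteadyGlo luminescence gave expression; GF-AFC fluorescence gave viability.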
Each line names hits and unclear results; the compound was inactive in the other large screens; ! = a repeat was not active. Unless noted, calls follow the shape of the dose curve; as a rule, active = well fitted curve in the direction sought with a large enough effect; inconclusive = small, poorly fitted or top-dose-only effect, or another doubt; inactive = no such curve, though single readings can be large; an effect the other way counts as inactive or inconclusive.

COc1cccc2c1C(=N)c1c(O)c3c(c(O)c1C2=O)CC(O)(C(C)=O)CC3OC1CC(N)C(O)C(C)O1 (configuration not stated)	TGFb SMAD3 inh 7.1µM, ATXN viability inconclusive, ATXN2 expr inh 1.2µM
COC(=O)c1cc(=O)n2c(-c3ccc(OC)cc3)csc2n1	none
CC(C)(C)OC(=O)N(c1cccc2cccnc12)S(=O)(=O)c1ccccc1Br	TGFb SMAD3 inh 4.47µM (no result: ATXN viability, mIDH1 inhibitor, ATXN2 expr inh)
COc1ccc(NC(=O)C2Cc3c(-c4ccc(Cl)cc4)ccnc3O2)cn1 (configuration not stated)	ATXN viability 3.5µM, ATXN2 expr inh inconclusive (no result: mIDH1 inhibitor)
COc1ccccc1CNC(=O)c1ccc(Nc2nc3ccccc3n3nnnc23)cc1	none
Nc1c(N(CCC2=CCCCC2)C(=O)COc2ccc(F)cc2)c(=O)[nH]c(=O)n1Cc1ccccc1	HepG2 tox 8.9µM, TGFb SMAD3 inh 7.9µM, ATXN2 expr inh inconclusive (no result: ATXN viability)
CN1CCN(C(=O)Nc2cccc(Cl)c2)c2cccnc21	TGFb SMAD3 inh 15.8µM
C=CC[C@@H](CC(=O)N(CCO)Cc1ccccc1)C(=O)N[C@H](COC(=O)[C@@H](CC=C)CC(=O)OC(C)(C)C)C(C)(C)C	ATXN viability 28.2µM, ATXN2 expr inh inconclusive
COc1ccc(C2CCCN2C(=O)Nc2ccc(F)cc2)cc1OC (configuration not stated)	none
COc1ccc(CCNC(=O)Cn2cccc2C(=O)c2ccccc2C)cc1OC	none
Cc1ccc(Cc2c(C3CCCCC3)nc3ccc(Cl)cn23)cc1	TGFb SMAD3 inh inconclusive, ATXN viability inconclusive (no result: mIDH1 inhibitor)
Cc1ccc(S(=O)(=O)NC2=C(N3CCN(c4ccccc4F)CC3)C(=O)c3ccccc3C2=O)cc1	ATXN viability inconclusive
COc1ccccc1NC(=O)c1cc2c(CO)cnc(C)c2oc1=Nc1ccccc1	none
Cc1cc(N2CCCC2)c(F)cc1/C=C\[N+](=O)[O-]	TGFb SMAD3 inh 11µM (no result: ATXN viability)
CSc1ccc(/C=C(/NC(=O)c2ccc(C)cc2)C(=O)Nc2cccc(F)c2)cc1	none
Cc1ccc(C)c(NC(=O)CSc2nc(N)c(NC(=O)c3cccs3)c(=O)[nH]2)c1	none
CCOC(=O)CN=C/C(C(=O)Nc1nccs1)=C(/C)O	none
O=[N+]([O-])c1ccc(Nc2ccccc2O)c([N+](=O)[O-])c1	TGFb SMAD3 inh inconclusive (no result: ATXN2 expr inh)
CCCNC(=O)c1cc2c(c(-c3cccc(-c4ccc(F)cc4)c3)n1)[C@@H](CCO)N(S(=O)C(C)(C)C)C2 (some centres not stated)	TGFb SMAD3 inh 15.8µM, ATXN viability inconclusive, ATXN2 expr inh inconclusive (no result: mIDH1 inhibitor)
Cc1nn(C(=O)c2ccccc2)c(C)c1Sc1ccc(Cl)cc1	TGFb SMAD3 inh inconclusive, ATXN viability 28µM, ATXN2 expr inh 25µM
O=C(c1ccccc1)C(CN1CCCCC1)c1ccccc1 (configuration not stated)	TGFb SMAD3 inh inconclusive, ATXN viability 31.6µM, ATXN2 expr inh 20µM
CC(C)Oc1cc(C(=O)NC2CCCCC2)c2ccccc2n1	none
CCOC(=O)N1CCN(C2=C(NS(=O)(=O)c3ccc(C)cc3)C(=O)c3ccccc3C2=O)CC1	TGFb SMAD3 inh 22µM, ATXN viability 32µM (no result: ATXN2 expr inh)
Cc1ccn2c(Nc3ccccc3C)c(-c3ccccc3)nc2c1	HepG2 tox 12.6µM, ATXN viability inconclusive
CCc1sc(C(=O)N(CCCOC)c2c(N)n(CC(C)C)c(=O)[nH]c2=O)cc1C	none
Cc1ccc(CNC(=O)C2CCCCN2S(=O)(=O)c2ccc(F)cc2)cc1 (configuration not stated)	ATXN viability inconclusive
C=C1C(=O)C23C(O)C1CCC2C12CCCC(C)(COC(C)=O)C1C(O)C3(O)OC2 (configuration not stated)	HepG2 tox 3.2µM, TGFb SMAD3 inh 2µM, ATXN viability 7.1µM, ATXN2 expr inh inconclusive
Cc1ccc(OC(=O)c2ccc(S(=O)(=O)N(C)C)cc2)c(-n2nc3ccccc3n2)c1	none
